# Laboratory results: the supplement of paper PMC12067926
# Legend:
# Test in all cases: relative growth (AUC of 72 h growth curve relative to DMSO control, dAUC) (ratio); higher = more growth (less inhibition), active = hit call of the paper
# Conditions in all cases: 20 µM;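 active = growth AUC significantly below the DMSO wells by Dunnett test; inactive = the rest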
# [1] = compound: C=CCOC(Cn1ccnc1)c1ccc(Cl)cc1Cl
# Summary of the method: (§1)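 Growth was followed as A600, read hourly for 72 h on a plate reader after brief shaking. Isolates from Icelandic stream sediments and Silwood Park soil, and whole sediment communities, were first grown to carrying capacity in Luria–Bertani medium and then diluted 1:100 into 96-well plates with each chemical at 20 µM (1% DMSO). Relative growth (dAUC) is the spline-integrated area under the curve scaled to the mean of the DMSO controls, and the values are averages of three biological replicates.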
# [2] = compound: CC(=O)CC(c1ccccc1)c1c(O)c2ccccc2oc1=O
# Summary of the method: as §1
# [3] = compound: CC1COc2ccccc2N1C(=O)C(Cl)Cl
# Summary of the method: as §1
# [4] = compound: CCCCC(CC)CN1C(=O)[C@@H]2[C@H](C1=O)[C@@H]1C=C[C@H]2C1 (mixture of isomers)
# Summary of the method: as §1
# [5] = compound: CCCCCCCCc1c(CC)nc2ncnn2c1N
# Summary of the method: as §1
# [6] = compound: CCCCOCCOCCOCc1cc2c(cc1CCC)OCO2
# Summary of the method: as §1
# [7] = compound: CCCOC(=O)NCCCN(C)C
# Summary of the method: as §1
# [8] = compound: COC(=O)c1csc(C)c1S(=O)(=O)NC(=O)n1nc(OC)n(C)c1=O
# Summary of the method: as §1
# [9] = compound: Cc1ccc(C(C)NC(=O)[C@@H](NC(=O)OC(C)C)C(C)C)cc1
# Summary of the method: as §1
# [10] = compound: Cc1nn(C)c(Oc2ccccc2)c1/C=N/OCc1ccc(C(=O)OC(C)(C)C)cc1
# Summary of the method: as §1
# [11] = compound: Cn1cc(C(=O)Nc2ccc(F)cc2-c2ccc(Cl)c(Cl)c2)c(C(F)F)n1
# Summary of the method: as §1
# [12] = compound: Cn1cc(C(=O)Nc2ccccc2-c2cc(F)c(F)c(F)c2)c(C(F)F)n1
# Summary of the method: as §1
# [13] = compound: O=C(NCc1ncc(C(F)(F)F)cc1Cl)c1c(Cl)cccc1Cl
# Summary of the method: as §1
# [14] = compound: Oc1c(Cl)cc(Cl)c(Cl)c1Cc1c(O)c(Cl)cc(Cl)c1Cl
# Summary of the method: as §1
# [15] = compound: S=C([S-])NCCNC(=S)[S-].S=C([S-])NCCNC(=S)[S-].[Mn+2].[Zn+2]
# Summary of the method: as §1
# [16] = compound: c1ccc2[nH]c(-c3cscn3)nc2c1
# Summary of the method: as §1
Target,relative growth [1],relative growth [2],relative growth [3],relative growth [4],relative growth [5],relative growth [6],relative growth [7],relative growth [8],relative growth [9],relative growth [10],relative growth [11],relative growth [12],relative growth [13],relative growth [14],relative growth [15],relative growth [16]
Paenibacillus 1 (Paenibacillus castaneae),0.0487 (active),0.878 (inactive),0.947 (inactive),0.923 (inactive),0.906 (inactive),1 (inactive),1.08 (inactive),1.03 (inactive),0.947 (inactive),0.866 (inactive),0.835 (inactive),1.01 (inactive),1.04 (inactive),0.0147 (active),0.978 (inactive),0.987 (inactive)
Rhizobium 1 (Rhizobium herbae),0.836 (inactive),0.893 (inactive),1.03 (inactive),0.888 (inactive),0.952 (inactive),1.04 (inactive),1.06 (inactive),0.92 (inactive),1.02 (inactive),1.02 (inactive),0.332 (active),0.185 (active),0.977 (inactive),0.0348 (active),1.09 (inactive),1.14 (inactive)
Pseudomonas 3 (Pseudomonas mandelii),1.01 (inactive),1.06 (inactive),1.07 (inactive),1.05 (inactive),0.984 (inactive),1.04 (inactive),1.04 (inactive),1.04 (inactive),1.08 (inactive),1.09 (inactive),1.03 (inactive),1 (inactive),0.984 (inactive),0.00168 (active),0.907 (inactive),0.96 (inactive)
Community 10,0.783 (inactive),0.872 (inactive),0.795 (inactive),0.665 (inactive),0.99 (inactive),0.777 (inactive),1.02 (inactive),0.965 (inactive),0.84 (inactive),0.714 (inactive),0.742 (inactive),1.03 (inactive),0.996 (inactive),0.51 (active),1.11 (inactive),1.16 (inactive)
Flavobacterium 2 (Flavobacterium succinicans),0.489 (active),0.983 (inactive),0.926 (inactive),0.916 (inactive),0.961 (inactive),0.976 (inactive),1.03 (inactive),1 (inactive),0.933 (inactive),0.952 (inactive),0.849 (inactive),0.962 (inactive),0.966 (inactive),0.0105 (active),1.13 (inactive),1.03 (inactive)
Community 9,0.764 (inactive),0.985 (inactive),1.02 (inactive),0.846 (inactive),1.02 (inactive),0.906 (inactive),1 (inactive),1.1 (inactive),0.905 (inactive),0.906 (inactive),0.839 (inactive),1.05 (inactive),1.03 (inactive),0.306 (active),1.03 (inactive),0.911 (inactive)
Arthrobacter 3 (Arthrobacter sp.),0.33 (active),0.933 (inactive),1.01 (inactive),1.02 (inactive),0.981 (inactive),1.02 (inactive),1.02 (inactive),1.04 (inactive),0.922 (inactive),1 (inactive),0.725 (inactive),0.968 (inactive),0.978 (inactive),0.0157 (active),0.821 (inactive),0.921 (inactive)
Pseudomonas 1 (Pseudomonas baetica),1.01 (inactive),1.09 (inactive),1.04 (inactive),1.13 (inactive),0.923 (inactive),1.04 (inactive),0.968 (inactive),1.1 (inactive),1.06 (inactive),1.14 (inactive),1.15 (inactive),0.984 (inactive),1.04 (inactive),0.559 (active),0.921 (inactive),0.944 (inactive)
Community 8,0.913 (inactive),1.03 (inactive),1.03 (inactive),0.989 (inactive),1.07 (inactive),0.957 (inactive),1.03 (inactive),1.01 (inactive),0.972 (inactive),1.01 (inactive),0.943 (inactive),1.04 (inactive),1.02 (inactive),0.806 (inactive),1.13 (inactive),0.998 (inactive)
Oryzobacter 1 (Oryzobacter terrae),0.0303 (active),1.04 (inactive),1.15 (inactive),1.27,1.07 (inactive),1.18 (inactive),1.02 (inactive),1.13 (inactive),1.09 (inactive),1.17 (inactive),1.12 (inactive),0.91 (inactive),1.06 (inactive),0.00191 (active),0.909 (inactive),1.15 (inactive)
Hymenobacter 1 (Hymenobacter glaciei),0.768 (inactive),1.08 (inactive),0.952 (inactive),0.932 (inactive),1.05 (inactive),0.845 (inactive),1.07 (inactive),1.08 (inactive),0.999 (inactive),1.06 (inactive),0.927 (inactive),0.91 (inactive),1 (inactive),0.00356 (active),0.998 (inactive),0.917 (inactive)
Bacillus 1 (Bacillus foraminis),0.916 (inactive),1.09 (inactive),0.965 (inactive),1.04 (inactive),1.05 (inactive),1.03 (inactive),1.01 (inactive),1.11 (inactive),0.884 (inactive),1.07 (inactive),0.918 (inactive),1.06 (inactive),1.08 (inactive),0.408 (active),1.05 (inactive),0.853 (inactive)
Prolinoborus 1 (Prolinoborus fasciculus),0.664 (active),0.986 (inactive),0.921 (inactive),0.937 (inactive),0.883 (inactive),0.915 (inactive),1.04 (inactive),1.02 (inactive),1.02 (inactive),0.945 (inactive),0.947 (inactive),1.01 (inactive),0.999 (inactive),0.0191 (active),0.861 (inactive),0.964 (inactive)
Serratia 1 (Serratia sp. 2015-2462-01),0.919 (inactive),0.952 (inactive),0.946 (inactive),0.932 (inactive),0.971 (inactive),0.954 (inactive),0.979 (inactive),0.99 (inactive),0.955 (inactive),0.973 (inactive),0.949 (inactive),1.02 (inactive),0.994 (inactive),0.00199 (active),1.06 (inactive),0.982 (inactive)
Pseudomonas 4 (Pseudomonas peli),0.952 (inactive),0.978 (inactive),0.938 (inactive),0.959 (inactive),0.99 (inactive),0.961 (inactive),0.995 (inactive),1.03 (inactive),0.968 (inactive),1.01 (inactive),0.979 (inactive),0.992 (inactive),0.981 (inactive),0.00176 (active),0.927 (inactive),0.928 (inactive)
Argrobacterium 1 (Agrobacterium sp.),1.11 (inactive),0.978 (inactive),1.03 (inactive),1.13 (inactive),1.04 (inactive),0.946 (inactive),0.985 (inactive),1.01 (inactive),1.01 (inactive),1.17 (inactive),0.953 (inactive),0.918 (inactive),1.02 (inactive),0.705 (active),1.14 (inactive),0.852 (inactive)
